HIV RNase H inh-1: inhibitors of HIV-1 reverse transcriptase RNase H. P04585. RT-RNase H RNA/DNA duplex cleavage, fluorescence. inhibition, % at 10 µM. 1.9% of 65,000 active. AID 565; in the data active = inhibition above about 50%
HIV RNase H inh-2: confirmation of HIV-1 reverse transcriptase RNase H inhibitors; shares compounds with HIV RNase H inh-1; Recombinant RT RNase H, fluorescent RNA/DNA duplex cleavage; inhibition, % at 10 µM; 39% of 1,000 active; in the data active = inhibition above about 48%; inconclusive = no clear call, values can overlap the other calls
Of the large screens only hits and unclear results are named; the others gave an inactive call (follow-up assays come after a bar, where shown). The full list was thinned out, with hits kept by preference.

Oc1ccccc1C(=S)N1CCCCC1	HIV RNase H inh-1 53
Cc1ccc(-c2nnc3sc(C4COc5ccccc5O4)nn23)cc1 (centres undefined)	none
CC(C)(C)c1nnc2sc(SCC(=O)c3ccccc3)nn2c1=O	none
Cc1cc(NC(=O)CC(C)(C)C)nc2c1c(=O)oc1ccccc12	none
Cc1ccc(OCc2nnc(SCC(=O)NC3CCCCC3)n2C)cc1	none
CCOC(=O)c1c(NC(=O)CSc2n[nH]c(N)n2)sc(CC)c1C	none
C=CCn1cc(C(=O)NCCCOCC)c(=O)c2cc(S(=O)(=O)N(CC)CC)ccc21	none
NC(=O)C1CCN(C(c2ccccc2Cl)c2nnnn2Cc2ccc3c(c2)OCO3)CC1 (centres undefined)	none
COC(=O)CSc1nc2c(c(-c3ccc(C)o3)c1C#N)CCCC2	none
CN1CCc2c(sc3c2C(=O)NC(c2ccco2)N3)C1 (centres undefined)	none
CCOc1ccc(NC(=O)CN2C(=O)C3CCCN3C2=O)cc1 (centres undefined)	none
Cc1occc1-c1nnc(SCC(=O)NCC2CCCO2)n1C (centres undefined)	none
Cc1ccc(Sc2oc(/C=N/n3cnnc3)cc2Br)cc1	none
Cc1cnc(NC(=O)c2c(O)c3cccc4c3n(c2=O)CCC4)s1	none
COc1ccc(-n2cnnc2SCC(=O)N(C)C2CCS(=O)(=O)C2)cc1 (centres undefined)	none
Cc1ccc(NC(=O)C2C3C=CC4(CN(Cc5cccnc5)C(=O)C24)O3)cc1F (centres undefined)	none
COc1ccc(-n2c(N)c(C(=O)NCC3CCCO3)sc2=S)cc1 (centres undefined)	none
COc1ccc(C2C(C(C)=O)=C(C)N=c3s/c(=C\c4ccc5c(c4)OCO5)c(=O)n32)c(OC)c1 (centres undefined)	HIV RNase H inh-1 58
O=c1c2cc(N3CCOCC3)ccc2[nH]c(=S)n1Cc1ccco1	HIV RNase H inh-1 55
COc1cccc(NC(=O)CSc2nnc(-c3cccs3)n2C)c1	none
O=C(NCc1ccccn1)c1c(O)c2cccc3c2n(c1=O)CC3	none
Cc1csc(SCCn2c(N3CCN(c4ccccc4)CC3)nc3c2c(=O)[nH]c(=O)n3C)n1	none
O=C(O)C1C2C=CC(O2)C1C(=O)Nc1ccc(S(=O)(=O)Nc2ccccc2)cc1 (centres undefined)	HIV RNase H inh-1 58.0 | HIV RNase H inh-2 inactive
CCOC(=O)c1sc(=S)n(CC)c1N	none
CC(=O)N1CCN=C1SCc1ccc(Cl)cc1	none
CCCC(=O)Nc1cc(C)c2c(=O)oc3ccccc3c2n1	none
COc1ccc(Cl)cc1NC(=O)c1nc2nc(C)cc(C(F)F)n2n1	none
CC(=O)NC12CC3CC(C)(C1)CC(NC(C)=O)(C3)C2	none
COC(=O)CSc1nnc(CNC(=O)c2cccs2)n1-c1cc(OC)ccc1OC	none
COc1ccc(-n2nnc3c(SCC(=O)N4CCCc5ccccc54)ncnc32)cc1	none
Cc1ccccc1N1C(=O)N(c2cccc(C(F)(F)F)c2)C2CS(=O)(=O)CC21 (centres undefined)	none
Cc1ccc2c(c1)N(CCCC(=O)NCCCN1CCCC1=O)C(=O)CO2	none
COc1ccc(C(c2nnnn2C(C)(C)C)N2CCN(c3nc4ccccc4s3)CC2)cc1 (centres undefined)	none
O=C(Nc1cccc(C(F)(F)F)c1)N1CCC(c2nc(-c3ccc(F)cc3)no2)CC1	HIV RNase H inh-1 67 | HIV RNase H inh-2 inactive
CCSc1nnc(NC(=O)c2cc3c(s2)CCCC3)s1	none
CS(=O)(=O)N1CCCC(C(=O)NCc2ccc(F)cc2Cl)C1 (centres undefined)	none
CCCNC(=O)NC(=O)COC(=O)c1ccc(OC)c(S(=O)(=O)N2CCCc3ccccc32)c1	none
c1ccc(Cc2nnc3sc(C4COc5ccccc5O4)nn23)cc1 (centres undefined)	HIV RNase H inh-1 70.5
Cc1cccc(N2CSC3=C(C#N)C(c4ccc(C)o4)CC(=O)N3C2)c1 (centres undefined)	HIV RNase H inh-1 94 | HIV RNase H inh-2 55
CC(=O)Nc1c(C(=O)c2ccc(F)cc2)oc2ccccc12	none
COc1ccc(N2CCN(c3nc4c(c(=O)[nH]c(=O)n4C)n3CCCc3ccccc3)CC2)cc1	none
CCOc1ccc(-n2c(C)nc3cc(C(=O)NCc4ccco4)ccc32)cc1	none
CCCC(=O)Nc1ccc(Cl)c(NC(=O)c2ccco2)c1	none
O=C(NCC(c1cccnc1)N1CCN(c2ccc(F)cc2)CC1)c1ccc(F)cc1 (centres undefined)	none
N#CC1=C(N)SC(N)=C(C#N)C1Cc1ccccc1	none
COCCN1C(=O)C(=O)/C(=C(/O)c2cccc(S(=O)(=O)N(C)C)c2)C12C(=O)N(C)c1ccccc12 (centres undefined)	none
COc1ccc(N2CSC3=C(C#N)C(c4cccc(OC)c4OC)CC(=O)N3C2)cc1 (centres undefined)	HIV RNase H inh-1 75 | HIV RNase H inh-2 inactive
O=c1c2cc(Cl)ccc2[nH]c(=S)n1Cc1ccco1	none
Cc1cccc(-n2c(C)nc3c(cnn3-c3ccc(F)cc3)c2=O)c1	none
O=C(NCCc1ccccc1)C1CCCN(S(=O)(=O)c2cccc3nsnc23)C1 (centres undefined)	none
Cc1c(CCC#N)c(N2CCN(C3CCCCC3)CC2)n2c(nc3ccccc32)c1C#N	none
Nc1ccc2nc(-c3ccc(Cl)cc3)[nH]c2c1	none
Cn1c(C(=O)N2CCc3ccccc32)cc2c(=O)n3ccccc3nc21	none
COc1cc2nc(CN3CCN(c4ncc(C(F)(F)F)cc4Cl)CC3)[nH]c(=O)c2cc1OC	none
NC1CCCCC1N=Cc1c(O)n(Cc2ccc(F)cc2)c(=O)[nH]c1=O (centres undefined)	none
O=C(COC(=O)Cc1cccs1)Nc1ccccc1	none
O=C(CN1CCCC1=O)NC1(C(F)(F)F)NC(=O)N(Cc2ccccc2)C1=O (centres undefined)	none
CCc1ccc(C2C(C#N)=C(N)SC(N)=C2C#N)s1	none
CCOC(=O)c1ccc(CNC(=O)c2cc(C(C)(C)C)oc2C)o1	none
COc1ccc(NC(=O)CSC2CC(=O)N(c3ccc4c(c3)OCCO4)C2=O)cc1 (centres undefined)	none
O=C(O)c1cccc(N2CCCC2)c1	none
CCn1c(COc2ccc(C)cc2)nnc1SCC(=O)Nc1ccc2c(c1)OCCO2	none
C=CCn1c(SCn2nnc3ccccc3c2=O)nnc1C1CCCCC1	none
CC1=C(SCCC#N)S/C(=C2\SC(C)=C(SCCC#N)S2)S1	HIV RNase H inh-1 72 | HIV RNase H inh-2 65
CCOC(=O)c1cnn(CCOC(=O)Cc2cccs2)c1NC(=O)Cc1cccs1	none
CN1CCN(C2=C(Cl)C(=O)N(c3ccc(Cl)cc3)C2=O)CC1	HIV RNase H inh-1 82.0 | HIV RNase H inh-2 inactive
COc1ccc(OC)c(C2CC(=O)N3CN(c4ccccc4)CSC3=C2C#N)c1 (centres undefined)	none
Cc1ccc(/C=N/c2sc3c(c2C#N)CCCCC3)o1	none
S=C(c1ccc(-c2cccc(Cl)c2)o1)N1CCOCC1	HIV RNase H inh-1 84.5 | HIV RNase H inh-2 inactive
COC(=O)CN1CCN(C(=O)c2ccc(F)cc2)c2ccccc2C1	none
O=C(O)CCc1cc(I)c(Oc2ccc(O)c(I)c2)c(I)c1	none
Cc1ccc(C)c(NC(=O)CSc2nc3c(c(=O)n2C)SC(C)C3)c1 (centres undefined)	none
COCCN1Cc2cccc(C(=O)Nc3cccc(OC)c3)c2C1=O	none
COc1ccc(OC)c2sc(N3CCN(c4ccccc4)CC3)nc12	HIV RNase H inh-1 75 | HIV RNase H inh-2 inactive
CSc1ccc(NC(=O)NCCCN2CCN(c3ccccc3F)CC2)cc1	HIV RNase H inh-1 53 | HIV RNase H inh-2 inactive
CCC(Sc1nc2cc3c(cc2c(=O)n1Cc1ccco1)OCO3)C(=O)Nc1ccccc1OC (centres undefined)	none
Cc1ccc(C)c(-n2c(SCC(=O)NCC3CCCO3)nnc2-c2ccoc2C)c1 (centres undefined)	none
CCOC(=O)c1ccc(-n2c(N)c(C(=O)NCc3ccco3)sc2=S)cc1	HIV RNase H inh-1 72
Cc1cc(O)ccc1Nc1nc(-c2sc(N)nc2C)cs1	HIV RNase H inh-1 73 | HIV RNase H inh-2 inactive
c1ccc(-n2ncc3c2ncn2nc(-c4ccco4)nc32)cc1	HIV RNase H inh-1 60 | HIV RNase H inh-2 68
Cc1nn(C(=O)c2ccc3c(c2)OCO3)c(N)c1-c1ccccc1	none

Screening data (PubChem)
